# Source: PubChem BioAssay
# Mcl1 Bid PPI = disrupts binding of human Mcl-1 to Bid peptide; AID 1021; TR-FRET Mcl-1/Bid-Dy647 peptide binding, 1536-well; actives 0.97% (n = 220,000); inhibition, % at 21.7 µM;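 active means compounds that cut the binding signal by more than half at the single screening dose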;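 further: His-tagged Mcl-1 with europium anti-His antibody binding Bid BH3 peptide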
# Target sequence (Q07820 whole entry, looked up): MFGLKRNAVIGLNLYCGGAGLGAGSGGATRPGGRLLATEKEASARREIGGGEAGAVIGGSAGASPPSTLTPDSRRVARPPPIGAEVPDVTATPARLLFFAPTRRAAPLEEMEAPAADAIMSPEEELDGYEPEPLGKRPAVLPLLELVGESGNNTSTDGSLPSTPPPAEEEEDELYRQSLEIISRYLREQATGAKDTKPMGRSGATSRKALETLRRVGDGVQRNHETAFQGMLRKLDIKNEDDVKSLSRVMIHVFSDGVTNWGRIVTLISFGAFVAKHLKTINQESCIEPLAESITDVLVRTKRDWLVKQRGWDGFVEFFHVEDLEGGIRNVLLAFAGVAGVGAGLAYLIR
# GLD-1 RNA inh = GLD-1-TGE RNA interaction inhibition (C. elegans); Q17339; purified GLD-1 + fluorescein TGE RNA, fluorescence polarization; inhibition, % at 5.96 µM; actives 0.44% (n = 320,000); AID 2280;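 active means percent inhibition above a per-plate cutoff, the plate mean of test compounds plus 3 SD, cut at about 30% in these data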
# Mcl1 Noxa PPI = Mcl-1/Noxa interaction inhibition; actives 1.5% (n = 220,000); inhibition, % at 21.7 µM; TR-FRET Mcl-1/Noxa peptide binding, 2 h; Q07820;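 active means compounds that cut the protein-peptide binding signal by more than 50% relative to plate controls in a single-dose test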;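 further: His-tagged Mcl-1 with rhodamine Noxa BH3 peptide and terbium anti-His antibody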
# Bim-Mcl-1 = human Bim-Mcl-1 interaction inhibition; Q07820; Bead-based flow cytometry, Bim peptide-Mcl-1 binding; inhibition, % at 10 µM; actives 0.1% (n = 190,000); AID 1009; in the data active means inhibition above about 40%
# BCLXL inh = blocks human Bcl-xL binding to Bim BH3 peptide; Q07817; GST-Bcl-xL / FITC-Bim BH3 peptide fluorescence polarization; inhibition, % at 10.9 µM; actives 0.7% (n = 320,000);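 active means inhibition above the mean of all tested compounds plus 3 SD, cutoff set per campaign, cut at about 30% in these data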;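 further: inhibitors lower millipolarization by displacing the labeled peptide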
# MCL1-BIM inh = disrupts human MCL1 binding to BIM-BH3 peptide; Q07820; inhibition, % at 10.9 µM; GST-MCL1 / FITC-Bim-BH3 fluorescence polarization; actives 0.68% (n = 320,000);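 active means inhibition above the mean inhibition of all tested compounds plus 3 SD, set per campaign, cut at about 40% in these data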;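 further: higher means more loss of mP so more displacement of Bim peptide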
# Hits are given with their value; 0 = inactive; - = no result shown. Sampled rows, rich in hits. Any-hit rate of the full collection: about 2.3%.
SMILES,Mcl1 Bid PPI,GLD-1 RNA inh,Mcl1 Noxa PPI,Bim-Mcl-1,BCLXL inh,MCL1-BIM inh
Cc1ccc(-c2nc3c(c(=O)[nH]c(=O)n3Cc3ccccc3)n2C)s1,65.3,0,0,-,0,0
COc1ccccc1NC(=O)COc1ccc(Br)cc1CNC1CCCC1,0,0,0,0,0,0
CCn1c(C(=O)NC(C)c2ccc3c(c2)OCCO3)cc2sccc21 (centres undefined),0,0,0,0,0,0
N#C/C(=C\c1ccccc1[N+](=O)[O-])C(=O)NC1CCCCC1,0,0,0,0,31,0
CN(C)c1oc(-c2ccccc2Cl)nc1P(=O)(c1ccccc1)c1ccccc1,0,0,64.1,0,0,0
NS(=O)(=O)c1cc(C(=O)N=Nc2c(O)[nH]c3ccccc23)ccc1Cl,0,0,51,-,0,0
Nc1nccnc1C(=O)OCC(=O)NCCc1ccc(S(N)(=O)=O)cc1,-,0,-,-,35,0
CC1=CC2=NC(=O)/C(=C\c3cccn3CCOc3ccccc3C)C(=N)N2O1,0,0,0,0,0,0
O=c1c(Cl)c(N/N=C/c2ccc(Br)cc2)cnn1-c1ccccc1,63,0,52,0,0,0
O=C(NCc1ccco1)c1cc(S(=O)(=O)N2CCOCC2)ccc1Br,-,0,-,-,0,0
COc1ccc(CCNC(=O)Cc2ccc(OC)c(OC)c2)cc1OC,0,0,0,0,0,0
COc1ccc(C(C)=O)cc1COC(=O)c1ccc(OCc2c(C)noc2C)cc1,52,0,0,0,0,0
O=C1S/C(=C/c2ccc(N3CCOCC3)o2)C(=O)N1Cc1ccc(F)cc1,0,0,0,0,0,0
Cc1nc(-c2ccccn2)sc1C(=O)Nc1ccc(F)cc1F,0,0,0,0,0,0
CCN(CC)C(=O)CSc1ncnc2sccc12,0,0,0,0,0,0
Cc1ccccc1NC(=O)C1Cc2ccccc2C(=O)O1 (centres undefined),0,0,0,0,0,0
CNc1ccc(/C=C(\C#N)c2ccccn2)cc1[N+](=O)[O-],0,0,64.5,0,36.7,40.4
Cc1ccc2cc(C)c(SCC(=O)NCC3CCCO3)nc2c1 (centres undefined),-,0,-,-,0,0
O=S(=O)(Nc1ccc(N2CCCCC2)cc1)c1ccc(F)c(F)c1,0,0,51,0,0,0
CC(NC(=O)c1ccccc1)C(=O)OCC(=O)c1c(N)n(C)c(=O)n(C)c1=O (centres undefined),-,0,-,-,0,0
Cc1cccc(OCCCC(=O)Nc2ccc(S(N)(=O)=O)cc2)c1,0,0,0,0,0,0
Cc1c(NCc2cc(Cl)cc(Cl)c2O)c(=O)n(-c2ccccc2)n1C,0,0,0,0,0,0
CCCn1c(NCc2ccco2)nc2c1c(=O)n(C)c(=O)n2C,0,0,0,0,0,0
O=[N+]([O-])c1cccc(NC(=S)N2CCN(S(=O)(=O)c3ccccc3)CC2)c1,-,0,-,-,0,0
CCOC(=O)C1CCN(C(=O)c2cc(S(=O)(=O)N3CCOCC3)c(Cl)cc2Cl)CC1,95,0,0,0,0,0
SMILES,Mcl1 Bid PPI,GLD-1 RNA inh,Mcl1 Noxa PPI,Bim-Mcl-1,BCLXL inh,MCL1-BIM inh
O=C(Nc1ccc2[nH]c3c(c2c1)CCCC3)c1ccco1,0,0,0,0,52,40
CN(C)CCN(Cc1ccc(Cl)cc1)c1ccccn1,0,0,61,0,0,0
CC(C)C(NS(=O)(=O)c1ccccc1)C(=O)N1CCCCCC1 (centres undefined),-,0,-,-,0,0
O=S1(=O)[C@H]2C[C@@H]3C=C[C@@]2(CN1Cc1ccccc1F)O3,-,0,-,-,0,0
COc1ccc(-c2nnc(-c3cc4c(ccc5ccccc54)oc3=O)o2)cc1,0,0,64,0,0,0
O=C1c2ccccc2C(=O)N1Cc1ccco1,0,0,0,0,0,0
O=C(Nc1ccc(S(=O)(=O)Nc2nccs2)cc1)c1cccc(N2C(=O)c3ccccc3C2=O)c1,0,0,53,0,0,0
Cc1cc(-c2nnc3n2N=C(c2ccc(-c4ccccc4)cc2)CS3)n[nH]1,0,0,0,0,0,0
CCN(CC)c1ccc(/C=N/NC(=O)Cc2nnc(NC(=O)Nc3ccccc3)s2)cc1,0,0,72.5,0,0,0
Cc1ccc(C(=O)CC(Nc2ccc(F)cc2)c2ccccc2)cc1 (centres undefined),0,0,0,0,0,0
